Source: PubChem BioAssay
For part of these data: Entries with a potency or affinity are not part of this list. Activity calls are given as the source filed them.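 How the source made its calls, unless noted: active means fluorescence ratio normalized to control raised more than 50% in primary screen plus both repeat runs; inactive means the rest.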

Key:
[1] = test system: TRPC4 beta (transient receptor potential cation channel C4), mouse; assay: TRPC4 cation channel opening, retest – cell-based, Fluo4 calcium, HEK293 TRPC4beta/mu-opioid, duplicates, 10 µM, confirmation (AID 2426); conditions: Fluo4 calcium fluorescence, at 10 µM; stronger effect = higher value
[2] = test system: transient receptor potential cation channel C4 beta (TRPC4), mouse; assay: TRPC4 cation channel opening, second retest – cell-based, second round, Fluo4, HEK293 TRPC4beta/mu-opioid, 1 µM, confirmation (AID 2461;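 active means primary screen active and over 50% activation in each of two duplicate runs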); conditions: Fluo4 calcium fluorescence, at 1 µM; stronger effect = higher value
[3] = test system: TRPC4 (transient receptor potential cation channel C4 beta), mouse; assay: potentiation of DAMGO EC20 TRPC4 response – cell-based, second round, Fluo-4, HEK293 TRPC4beta/mu-opioid, 1 µM, confirmation (AID 2554;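 active means primary screen hit whose fluorescence ratio, in both repeats, exceeds the weak agonist control mean by 3 SD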); conditions: DAMGO EC20, Fluo-4 calcium flux, at 1 µM; stronger effect = higher value
[4] = test system: TRPC4 beta (transient receptor potential cation channel C4), mouse; assay: potentiation of DAMGO EC20 TRPC4 response – cell-based, Fluo-4, HEK293 TRPC4beta/mu-opioid, confirmation (AID 2555;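 active means primary screen hit whose calcium fluorescence ratio, in both repeats, exceeds the weak agonist control mean by 3 SD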); conditions: DAMGO EC20, Fluo-4 calcium flux, at 10 µM; stronger effect = higher value
[5] = biological target: Short transient receptor potential channel 4 (Mus musculus) (UniProt Q9QUQ5); assay: blockers of DAMGO-evoked TRPC4 calcium flux – cell-based, Fluo4, HEK293 TRPC4beta/mu-opioid, confirmation (AID 2636;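 active means calcium signal cut by more than 3 SD below the full-agonist control yet still positive, in both repeats and the earlier primary screen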); conditions: at 10 µM; stronger effect = higher value
Short transient receptor potential channel 4 (Mus musculus), sequence (Q9QUQ5 whole entry, looked up): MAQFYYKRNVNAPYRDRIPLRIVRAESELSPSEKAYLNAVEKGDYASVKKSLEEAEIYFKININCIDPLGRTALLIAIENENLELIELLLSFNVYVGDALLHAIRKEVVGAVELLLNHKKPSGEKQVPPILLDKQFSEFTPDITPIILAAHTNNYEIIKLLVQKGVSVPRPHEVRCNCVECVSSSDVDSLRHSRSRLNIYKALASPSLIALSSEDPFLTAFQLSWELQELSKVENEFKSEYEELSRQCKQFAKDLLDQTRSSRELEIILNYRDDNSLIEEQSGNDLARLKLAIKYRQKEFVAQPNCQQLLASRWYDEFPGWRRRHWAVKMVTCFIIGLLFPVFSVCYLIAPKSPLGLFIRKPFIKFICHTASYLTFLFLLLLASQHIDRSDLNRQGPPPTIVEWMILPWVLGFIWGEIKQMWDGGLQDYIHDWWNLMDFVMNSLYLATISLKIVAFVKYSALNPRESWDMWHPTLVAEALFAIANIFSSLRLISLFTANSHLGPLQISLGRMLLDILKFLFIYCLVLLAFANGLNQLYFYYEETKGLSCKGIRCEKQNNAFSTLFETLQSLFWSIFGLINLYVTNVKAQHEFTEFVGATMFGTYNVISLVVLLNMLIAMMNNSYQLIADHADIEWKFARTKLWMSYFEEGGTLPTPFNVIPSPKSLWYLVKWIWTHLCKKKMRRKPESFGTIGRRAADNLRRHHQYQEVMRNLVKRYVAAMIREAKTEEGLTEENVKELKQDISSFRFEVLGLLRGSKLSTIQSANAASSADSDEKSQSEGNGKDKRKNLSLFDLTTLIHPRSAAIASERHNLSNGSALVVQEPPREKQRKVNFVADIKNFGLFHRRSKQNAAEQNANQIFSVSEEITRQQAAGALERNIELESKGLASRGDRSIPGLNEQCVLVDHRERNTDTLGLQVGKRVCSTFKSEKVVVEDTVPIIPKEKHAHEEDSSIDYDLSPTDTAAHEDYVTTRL

[6] = biological target: Short transient receptor potential channel 4 (Mus musculus) (UniProt Q9QUQ5); assay: blockers of DAMGO-evoked TRPC4 calcium flux – cell-based, second round, Fluo4, HEK293 TRPC4beta/mu-opioid, 1 µM, confirmation (AID 2637;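 active means calcium signal ratio cut to more than 3 SD under the fully stimulated control mean yet still positive, in both repeats and the primary screen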;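 on inhibition: percent of integrated ratio relative to wells lacking test compound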); conditions: at 1 µM; stronger effect = higher value
[7] = biological target: Short transient receptor potential channel 4 (Mus musculus) (UniProt Q9QUQ5); assay: calcium entry via TRPC4 opening agents – cell-based, HEK293 TRPC4/mu-opioid, Fluo-4 calcium, dose response (AID 434937;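 active means primary screen activator hit with a dose response curve and TRPC4 channel activation at any tested dose; inactive means no activation, no dose response, or not a primary hit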)
[8] = biological target: Short transient receptor potential channel 4 (Mus musculus) (UniProt Q9QUQ5); assay: potentiation of DAMGO-evoked TRPC4 calcium signal – cell-based, HEK293 TRPC4/mu-opioid, Fluo-4 calcium, EC20 DAMGO, dose response (AID 434941;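 active means earlier screen potentiator hit that boosts the TRPC4 ion channel at some dose, with a dose response; inactive means no potentiation, no dose response, or not a prior hit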;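 further: calcium entry triggered by an EC20 dose of DAMGO at the co-expressed mu-opioid receptor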)
[9] = biological target: Short transient receptor potential channel 6 (Mus musculus) (UniProt Q61143); assay: TRPC6 blockade by TRPC4 inhibitor hits – cell-based, HEK293, membrane potential dye, duplicate, selectivity assay for TRPC4 inhibitor project, confirmation (AID 434948;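 active means active in primary screen and both duplicates, each dropping signal beyond three positive-control SD with fluorescence still positive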); conditions: HEK293 TRPC6, membrane potential dye fluorescence, at 10 µM, stimulated with maximal-effect acetylcholine; stronger effect = higher value
Short transient receptor potential channel 6 (Mus musculus), sequence (Q61143 whole entry, looked up): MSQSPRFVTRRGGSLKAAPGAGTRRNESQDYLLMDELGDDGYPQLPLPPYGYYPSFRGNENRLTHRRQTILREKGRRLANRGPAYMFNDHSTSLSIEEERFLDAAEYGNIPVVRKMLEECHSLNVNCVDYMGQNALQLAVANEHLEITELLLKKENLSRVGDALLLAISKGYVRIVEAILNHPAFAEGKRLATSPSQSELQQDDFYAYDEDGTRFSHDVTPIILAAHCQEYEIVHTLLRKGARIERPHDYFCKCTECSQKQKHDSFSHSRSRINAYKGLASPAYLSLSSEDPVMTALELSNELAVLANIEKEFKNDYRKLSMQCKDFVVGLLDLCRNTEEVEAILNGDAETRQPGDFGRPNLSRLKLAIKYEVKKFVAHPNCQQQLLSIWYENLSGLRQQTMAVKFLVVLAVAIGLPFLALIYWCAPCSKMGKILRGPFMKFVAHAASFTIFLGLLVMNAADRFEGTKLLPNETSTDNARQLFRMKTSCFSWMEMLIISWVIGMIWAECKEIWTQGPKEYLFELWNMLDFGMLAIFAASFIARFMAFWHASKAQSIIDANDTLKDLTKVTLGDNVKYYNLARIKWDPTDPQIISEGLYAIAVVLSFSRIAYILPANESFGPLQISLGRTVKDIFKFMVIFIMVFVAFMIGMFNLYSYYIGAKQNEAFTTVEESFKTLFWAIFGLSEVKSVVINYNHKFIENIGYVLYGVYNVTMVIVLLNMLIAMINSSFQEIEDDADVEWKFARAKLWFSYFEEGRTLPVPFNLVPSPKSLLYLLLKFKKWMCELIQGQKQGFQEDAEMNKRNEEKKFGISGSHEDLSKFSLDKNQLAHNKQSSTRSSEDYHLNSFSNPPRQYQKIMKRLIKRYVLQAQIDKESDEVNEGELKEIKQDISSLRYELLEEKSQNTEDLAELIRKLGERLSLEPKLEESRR

[10] = biological target: Short transient receptor potential channel 6 (Mus musculus) (UniProt Q61143); assay: TRPC6 opening by TRPC4 activator hits – cell-based, HEK293, membrane potential dye, duplicate, selectivity assay for TRPC4 activator project, confirmation (AID 434950;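 active means membrane potential signal rise above negative control mean plus 3 SD in both duplicates, also active in the earlier TRPC4 screen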;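 on activation: 0% = buffer only wells and 100% = acetylcholine maximal-effect wells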); conditions: HEK293 TRPC6, membrane potential fluorescence, at 10 µM; activation: stronger effect = higher value; outcome: activation
[11] = biological target: Short transient receptor potential channel 6 (Mus musculus) (UniProt Q61143); assay: positive modulators of mouse TRPC6 channel – HEK293 cells, membrane potential dye, duplicate, selectivity assay for TRPC4 potentiator project, confirmation (AID 434952;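 active means compound raising the membrane signal above positive-control mean plus 3 SD in both repeats, and a primary screen hit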); conditions: HEK293 TRPC6, membrane potential dye fluorescence, at 10 µM, maximal acetylcholine added after compound; stronger effect = higher value
[12] = biological target: Short transient receptor potential channel 4 (Mus musculus) (UniProt Q9QUQ5); assay: calcium flux activators in TRPC4/5HT1a cells, counter-screen for TRPC4 activator project, cell-based, second counter screen, HEK293 TRPC4/5HT1a, Fluo-4 (AID 434977;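 active means calcium signal rise above buffer-control mean plus 5 SD in both duplicates, and also a hit in the primary screen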); conditions: Fluo-4 calcium flux, at 10 µM; stronger effect = higher value
[13] = serotonin-gated TRPC4 signal block – cell-based, second counter screen, HEK293 TRPC4/5HT1a, Fluo-4, counter-screen for TRPC4 inhibitor project, confirmation (AID 434978;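 active means primary screen active whose calcium signal fell more than 3 SD beyond the full-serotonin control mean in both duplicate plates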;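 on outcome: serotonin given first at submaximal then at maximal dose after compound preincubation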); conditions: Fluo-4 calcium flux, at 10 µM, serotonin added to trigger calcium flux; stronger effect = higher value
[14] = test system: TRPC4 (mouse), co-expressed with 5HT1a in HEK293; assay: enhancement of serotonin-evoked TRPC4 response – cell-based, second counter screen, HEK293 TRPC4/5HT1a, Fluo-4, counter-screen for TRPC4 potentiator project, confirmation (AID 434979;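 active means signal rise over 3 SD above mean of control wells given weak agonist, in both repeats and first screen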); conditions: Fluo-4 calcium flux, at 10 µM, serotonin added at its EC20 dose; stronger effect = higher value
[15] = nonspecific calcium rise without TRPC4 – cell-based, HEK293 mu-opioid receptor line, counter-screen for TRPC4 activator project, confirmation (AID 449723;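 active means hit in primary screen, with calcium signal over 5 SD above buffer well mean in both duplicates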;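 further: counter screen cells carry the mu-opioid receptor alone and lack TRPC4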); conditions: HEK293 mu-opioid cells, Fluo-4 calcium fluorescence, at 10 µM; stronger effect = higher value
[16] = nonspecific potentiation of DAMGO calcium response – cell-based, HEK293 mu-opioid receptor line, counter-screen for TRPC4 allosteric potentiator project, confirmation (AID 449724;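 active means calcium signal rise more than 3 SD above the low-dose agonist control mean, in both duplicate plates and the primary screen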); conditions: HEK293 mu-opioid receptor cells, Fluo-4 calcium flux, at 10 µM, compound added before EC20 DAMGO stimulus; stronger effect = higher value

COc1ccc(Nc2cc(C)nc3ccc(OC)cc23)cc1
inactive: outcome [1] | outcome [2] | outcome [3] | outcome [4] | outcome [6] | outcome [7] | outcome [8] | outcome [10] | outcome [11] | outcome [12] | outcome [13] | outcome [14] | outcome [15] | outcome [16]
active: inhibition [5] 91% | inhibition [9] 29.5%

Fc1ccccc1CNCCC(Cc1ccccc1)c1ccc2c(c1)OCO2 (stereo not given)
inactive: outcome [1] | outcome [2] | outcome [3] | outcome [4] | outcome [5] | outcome [6] | outcome [7] | outcome [8] | outcome [9] | outcome [11] | outcome [12] | outcome [13] | outcome [14] | outcome [15] | outcome [16]
active: activation [10] 48%

CC(C)c1ccc(S(=O)(=O)/N=C2\C=C(NS(=O)(=O)c3ccccc3)C(=O)c3ccccc32)cc1
active: inhibition [5] 81% | inhibition [9] 21.5% | inhibition [13] 19.2%
inactive: outcome [1] | outcome [2] | outcome [3] | outcome [4] | outcome [6] | outcome [7] | outcome [8] | outcome [10] | outcome [11] | outcome [12] | outcome [14] | outcome [15] | outcome [16]

CCOc1ccccc1CN1CCC(n2nccc2NC(=O)CCc2ccccc2)CC1
active: inhibition [5] 97% | inhibition [6] 69%
inactive: outcome [1] | outcome [2] | outcome [3] | outcome [4] | outcome [7] | outcome [8] | outcome [9] | outcome [10] | outcome [11] | outcome [12] | outcome [13] | outcome [14] | outcome [15] | outcome [16]

CCCCC[n+]1cccc2c3ccccc3ccc21
active: inhibition [5] 93% | inhibition [9] 29% | inhibition [13] 28.4%
inactive: outcome [1] | outcome [2] | outcome [3] | outcome [4] | outcome [6] | outcome [7] | outcome [8] | outcome [10] | outcome [11] | outcome [12] | outcome [14] | outcome [15] | outcome [16]

CC(C)(C)NCc1ccccc1OCc1cccs1
active: inhibition [5] 95% | inhibition [6] 45% | inhibition [9] 15% | inhibition [13] 17.5%
inactive: outcome [1] | outcome [2] | outcome [3] | outcome [4] | outcome [7] | outcome [8] | outcome [10] | outcome [11] | outcome [12] | outcome [14] | outcome [15] | outcome [16]

CCOc1ccc2[nH]c3c(N4CCN(c5ccccn5)CC4)ncnc3c2c1
inactive: outcome [1] | outcome [2] | outcome [3] | outcome [4] | outcome [6] | outcome [7] | outcome [8] | outcome [9] | outcome [10] | outcome [11] | outcome [12] | outcome [13] | outcome [14] | outcome [15] | outcome [16]
active: inhibition [5] 83%

Cc1cc(N2CCCCC2)nc2ccccc12
inactive: outcome [1] | outcome [2] | outcome [3] | outcome [4] | outcome [7] | outcome [8] | outcome [9] | outcome [10] | outcome [11] | outcome [12] | outcome [14] | outcome [15] | outcome [16]
active: inhibition [5] 83% | inhibition [6] 40% | inhibition [13] 28.5%

COCCn1c(SCc2ccccc2F)nc2ccccc2c1=O
active: inhibition [5] 88% | inhibition [13] 20.8%
inactive: outcome [1] | outcome [2] | outcome [3] | outcome [4] | outcome [6] | outcome [7] | outcome [8] | outcome [9] | outcome [10] | outcome [11] | outcome [12] | outcome [14] | outcome [15] | outcome [16]

CCCn1c(=O)c2ccccc2n2c(SCCOc3ccccc3)nnc12
inactive: outcome [1] | outcome [2] | outcome [3] | outcome [4] | outcome [6] | outcome [7] | outcome [8] | outcome [9] | outcome [10] | outcome [11] | outcome [12] | outcome [14] | outcome [15] | outcome [16]
active: inhibition [5] 67% | inhibition [13] 37.4%

CCCNC(=O)c1nnsc1S(=O)c1ccc(Cl)cc1 (stereo not given)
inactive: outcome [1] | outcome [2] | outcome [3] | outcome [4] | outcome [7] | outcome [8] | outcome [9] | outcome [10] | outcome [11] | outcome [12] | outcome [14] | outcome [15] | outcome [16]
active: inhibition [5] 88% | inhibition [6] 42% | inhibition [13] 20.3%

CCOc1cc(CNCc2cccs2)ccc1OCC(=O)NC(C)(C)C
inactive: outcome [1] | outcome [2] | outcome [3] | outcome [4] | outcome [7] | outcome [8] | outcome [9] | outcome [10] | outcome [11] | outcome [12] | outcome [13] | outcome [14] | outcome [15] | outcome [16]
active: inhibition [5] 98% | inhibition [6] 49%

COc1cccc(NC(=O)CCC(=O)N2CC(C)Oc3ccc(C)cc32)c1 (stereo not given)
active: inhibition [5] 85% | inhibition [13] 42.1%
inactive: outcome [1] | outcome [2] | outcome [3] | outcome [4] | outcome [6] | outcome [7] | outcome [8] | outcome [9] | outcome [10] | outcome [11] | outcome [12] | outcome [14] | outcome [15] | outcome [16]

Cc1nc(Cl)nc(N(C)c2ccccc2)c1[N+](=O)[O-]
active: inhibition [5] 97% | inhibition [6] 49% | inhibition [13] 43.6%
inactive: outcome [1] | outcome [2] | outcome [3] | outcome [4] | outcome [7] | outcome [8] | outcome [9] | outcome [10] | outcome [11] | outcome [12] | outcome [14] | outcome [15] | outcome [16]

CCCCOc1ccc(Nc2cc(Cl)ccc2C(=O)O)cn1
active: inhibition [13] 27.6%
inactive: outcome [1] | outcome [2] | outcome [3] | outcome [4] | outcome [5] | outcome [6] | outcome [7] | outcome [8] | outcome [9] | outcome [10] | outcome [11] | outcome [12] | outcome [14] | outcome [15] | outcome [16]
